Measurements from PubChem BioAssay.
Active and inactive are the calls of the source.

Test: splicing luciferase reporter signal modulators, primary screen, spliceosome inhibition project, cell-based, HEK293, splice +/- reporter (AID 1101);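 further: HEK293 cells carrying a splicing-competent luciferase reporter gene; test concentration not given here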
Settings: luminescence, 24 h, higher = more signal, called active from +8 up or from −8 down

z-score, active:
CCN1C(=O)[C@@H]2[C@H]3C(=CC[C@@H]2C1=O)C1(OCCCO1)[C@H]1O[C@H]1[C@H]3O -9.75

z-score, inactive:
COc1cccc([C@H]2Oc3ccc(OC)cc3C(=NO[C@@H](C)c3cn([C@H](CO)Cc4ccccc4)nn3)[C@@H]2O)c1 -0.0241, COC(=O)CC=C[C@@H](C)[C@@H](C=NOC[C@H]1O[C@H](c2ccccc2)C=C[C@@H]1Oc1ccc(OC)cc1)NS(=O)(=O)c1ccc(C)cc1 0.00198, C=CC1=C[C@H](O)[C@@H]2O[C@@H]2C12OCCCO2 0.404, COC(=O)CC=C[C@@H](C)[C@H](OCc1cccc(-c2ccccc2)c1)C1CCCCC1 -0.102, CC(C)CON=C1C[C@@H](O)[C@@H](O)[C@@H]2[C@@H]3C(=O)N(Cc4ccc5c(c4)OCO5)C(=O)[C@@H]3CC[C@H]12 0.31, COc1ccc(O[C@H]2C=C[C@@H](c3ccccc3)O[C@@H]2CON=C(C)C)cc1 1.07, COC(=O)CC=C[C@@H](C)[C@@H](C=NOC(C)CN1CCCc2nc(C)c(C)cc21)OC (stereo partly specified) 0.404, CC(C)(C)N1C(=O)[C@H]2[C@H]3[C@H](O)[C@H](O)CC(=NO[C@@H]4O[C@H](CO)[C@@H](O)[C@H](O)[C@H]4O)[C@H]3CC[C@H]2C1=O 0.543, C#CCCCON=C1C[C@@H](O)[C@@H](O)[C@@H]2[C@@H]3C(=O)N(C(C)(C)C)C(=O)[C@@H]3CC[C@H]12 0.233, CCOC(=O)NN=C1C[C@@H](O)[C@@H](O)[C@@H]2[C@@H]3C(=O)N([C@@H](C)c4ccccc4)C(=O)[C@@H]3CC[C@H]12 -0.681, COC(=O)[C@@H]1CC[C@H](C)[C@@H](c2ccc(C)cc2)N1C(=O)c1ccc(C=NO[C@H](C)c2cn([C@H](CO)Cc3ccccc3)nn2)cc1 -0.178, CCOC(=O)CCN1C(=O)[C@H]2[C@H]3[C@H](O)[C@H](O)CC(=NNC(=O)OCc4ccccc4)[C@@H]3CC[C@H]2C1=O 0.265, CC(C)=CCCC(C)=CCON=C1C[C@@H](O)[C@@H](O)[C@@H]2[C@@H]3C(=O)N(c4ccc(F)cc4F)C(=O)[C@@H]3CC[C@@H]12 -0.118, CCc1cc2c(nc1CC)CCN(CCC(C)=NO[C@H](C)c1cn([C@H](CO)Cc3ccccc3)nn1)C2 -0.0554, COC(=O)[C@H](C)NC(=O)CCC1CC(OC(=O)NCCc2ccc(F)cc2)CC2(CCCC(COC(=O)NCCC(C)C)O2)O1 (stereo partly specified) -1.56, CCCNC(=O)OC[C@H]1O[C@H](CCON=C(C)CCN2CCc3nc(CC)c(CC)cc3C2)C=C[C@@H]1Oc1ccc(OC)cc1 -1.02, COc1cccc([C@H]2Oc3ccc(OC)cc3C(=NO[C@H](C)c3cn([C@H](CO)Cc4ccccc4)nn3)[C@@H]2O)c1 0.397, Cc1ccc(S(=O)(=O)n2c3ccccc3c3nnc(C(=O)c4ccccc4)nc32)cc1 -1.04, CCOC(=O)[C@H](Cc1ccccc1)NC(=O)CCC1CC(OC(=O)NCc2ccc3c(c2)OCO3)CC2(CCCC(COC(=O)NCCc3ccccc3OC)O2)O1 (stereo partly specified) 0.222, Cn1c(=O)n2n(c1=O)[C@H]1[C@H](O)[C@@H]3O[C@@H]3C(=O)[C@H]1CC2 -0.515, C[C@@H]1CC[C@H]2C(=O)O[C@@H](Cc3ccccc3)CN2[C@H]1c1ccc(Br)cc1 -0.387, CCOC(=O)[C@H](CC(C)C)NC(=O)CCC1CC(OC(=O)NCCc2ccc(F)cc2)CC2(CCCC(COC(=O)NCCc3ccc(Cl)cc3)O2)O1 (stereo partly specified) 0.0483, CO[C@H]1COC(=O)[C@H](C)NC(=O)CC=C[C@@H](C)[C@H](OC)COC(=O)[C@@H](OCc2ccccc2)C=C[C@@H]1C -0.00187, C#CCCCON=C1C[C@@H](O)[C@@H](O)[C@@H]2[C@@H]3C(=O)N(c4ccc(F)cc4F)C(=O)[C@@H]3CC[C@H]12 -1.35, O=C1C[C@@H](O)[C@@H](O)[C@@H]2[C@@H]3C(=O)N(Cc4ccc5c(c4)OCO5)C(=O)[C@@H]3CC[C@H]12 1.03
